# From PubChem BioAssay
# SRC2 inh – human SRC2 (NCOA2) inhibition; Q15596; HEK293 GAL4-SRC2 luciferase reporter, luminescence; inhibition, % at 9 µM; 370,000 tested, 0.17% active;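 active = inhibition above the mean inhibition of all tested compounds plus 3 SD, set per campaign, cut at about 52% in these data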;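 note: 0% = DMSO treated cells and 100% = cells given Gossypol at 36 µM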
# Gli-Sufu block – blocks Gli-Sufu signaling in a luciferase reporter; Sufu-KO-LIGHT fibroblasts, Gli luciferase reporter luminescence; inhibition, % at 5 µM; 340,000 tested, 0.74% active;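 active = inhibition above about 55%, limit read from the data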;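 note: 0% = DMSO-treated cells and 100% = wells with medium but no cells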
# NR5A2 inv ag – NR5A2 inverse agonism in reporter assay; inhibition, % at 3.6 µM; 360,000 tested, 0.13% active; O00482; HEK293T StAR-luciferase reporter, LRH-1 transfected, 24 h;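 active = inhibition above the mean inhibition of all tested compounds plus 3 SD, cut at about 73% in these data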;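 note: 0% = DMSO wells and 100% = reporter-only cells lacking LRH-1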
# NCOA1 inh – human NCOA1 inhibition. Q15788. AID 588354. 360,000 tested, 0.12% active. inhibition, % at 3.6 µM. HEK293 GAL4-SRC1 luciferase reporter, luminescence;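 active = inhibition above the campaign mean plus 3 SD, with each screening campaign given its own cutoff, cut at about 60% in these data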;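 note: 0% = DMSO treated cells and 100% = gossypol at 36 µM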
# SRC3 inh – human NCOA3 inhibition; inhibition, % at 3.6 µM; 360,000 tested, 0.17% active; AID 588352; Q9Y6Q9; HEK293 GAL4-SRC3 luciferase reporter, luminescence;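 active = inhibition above a per-campaign cutoff, the mean of all compounds plus 3 SD, cut at about 60% in these data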;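 note: 0% = DMSO-treated cells and 100% = gossypol-treated cells at 36 µM; higher means less SRC3-driven luciferase light from the GAL4 reporter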
# NR2F2 inh – inhibitors of human COUP-TFII (NR2F2). HEK293T NGFI-A luciferase reporter, luminescence. inhibition, % at 8.6 µM. 370,000 tested, 0.7% active. AID 686940;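 active = inhibition above a per-plate cutoff, mean inhibition of test wells between control levels plus 3 SD, cut at about 38% in these data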;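 note: cells cotransfected with COUP-TFII expression vector driving the NGFI-A reporter; 0% = median of COUP-TF2 test wells and 100% = reporter-only cells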
# Target sequence (P24468 whole entry, looked up): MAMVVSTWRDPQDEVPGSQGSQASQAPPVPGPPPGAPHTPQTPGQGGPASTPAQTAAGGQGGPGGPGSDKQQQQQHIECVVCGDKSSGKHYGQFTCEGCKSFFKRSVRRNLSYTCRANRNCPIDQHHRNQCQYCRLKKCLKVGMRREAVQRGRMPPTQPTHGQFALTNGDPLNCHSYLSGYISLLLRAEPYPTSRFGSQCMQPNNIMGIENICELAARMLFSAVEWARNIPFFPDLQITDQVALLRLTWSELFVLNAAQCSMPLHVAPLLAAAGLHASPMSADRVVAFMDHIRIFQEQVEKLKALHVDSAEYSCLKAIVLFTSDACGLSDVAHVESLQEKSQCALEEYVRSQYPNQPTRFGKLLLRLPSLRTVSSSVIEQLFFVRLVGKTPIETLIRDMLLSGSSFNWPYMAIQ
# Gal4-VP16 ctr – VP16 inhibition counter-screen for COUP-TFII; shares compounds with NR2F2 inh; HEK293 Gal4-VP16 luciferase reporter, luminescence; inhibition, % at 8.5 µM; 2,500 tested, 25% active; AID 687007; in the data active = inhibition above about 13%
# NR2F2 inh conf – COUP-TFII (NR2F2) inhibition, confirmation assay; shares compounds with NR2F2 inh; 2,500 tested, 45% active; inhibition, % at 8.5 µM; AID 687008; HEK293 NGFI-A luciferase reporter, luminescence;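 active = mean inhibition over three repeats above a set limit taken from the earlier primary screen, cut at about 38% in these data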;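 note: 100% = cells given the luciferase reporter alone without the COUP-TF2 vector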
# * hit, by the source's call; . = not tested or not shown. Sampled rows, rich in hits. Any-hit rate of the full collection: about 1.2%.
SMILES,SRC2 inh,Gli-Sufu block,NR5A2 inv ag,NCOA1 inh,SRC3 inh,NR2F2 inh,Gal4-VP16 ctr,NR2F2 inh conf
CC(=O)N[C@@H](C)c1nc2ccccc2n1CCCN1CCN(c2nc(-c3ccc(C)cc3)cs2)CC1,20.0,22.8,16.1,-2.1,-7.9,62.2*,-10.8,48.1*
COc1cccc(/C=C2\SC(=S)N(CCCC(=O)N3CCCCC3CCO)C2=O)c1 (stereo not drawn),52.0,10.2,10.5,18.1,18.0,39.2*,31.2*,20.4
Cc1ccccc1C(=O)N1CCN(c2ccc(NC(=O)c3ccc4c(c3)OCCO4)cc2)CC1,41.1,33.8,35.5,34.7,39.5,68.5*,9.8,58.1*
Cc1cc(N2CCN(C(=O)OC(C)(C)C)C[C@@H]2C)ccc1N1C[C@@H](C)O[C@@H](C)C1,-0.4,.,.,.,.,2.4,.,.
Cc1ccc(OCC(=O)NC(=S)Nc2ccccn2)c(Br)c1,35.0,-63.9,7.9,29.8,27.3,50.1*,-54.1,11.9
Cc1cc(C)n(-c2ccc(C(=O)Nc3ccc(C)c(S(=O)(=O)N4CCOCC4)c3)cc2)n1,30.1,5.5,26.1,34.2,26.0,50.6*,-1.2,25.7
N#Cc1c(NC(=O)CSc2ncn[nH]2)sc2c1CCCC2,75.2*,22.2,38.8,23.2,25.9,76.8*,78.5*,74.3*
O=C(Nc1nc2cc3c(cc2s1)OCCO3)C1=COCCO1,68.2*,49.1,44.2,54.3,65.2*,81.2*,56.5*,76.7*
CC1Cc2cc(-c3csc(NC(=O)Cc4cccs4)n3)ccc2N1S(C)(=O)=O (stereo not drawn),11.4,-10.1,62.5,53.3,63.6*,81.2*,-1.9,85.4*
CCCC(=O)N1CCC[C@]2(CC[C@@H](CCC(=O)OCC)O2)C1,-5.2,.,.,.,.,-6.3,.,.
C[C@@H]1CCCCO[C@@H](CN(C)C(=O)NC2CCCCC2)[C@@H](C)CN([C@H](C)CO)C(=O)c2cc(N(C)C)ccc2O1,9.6,.,.,.,.,3.9,.,.
Cc1cccn2cc(-c3ccc(NC(=O)Cc4ccccc4)cc3)nc12,0.1,-11.3,-10.7,7.4,-16.3,54.0*,0.4,-16.5
O=C(c1cc(COc2c(F)cccc2F)on1)N1CCC(c2ccncc2)CC1,-7.1,47.2,15.9,27.8,30.5,60.1*,4.8,46.9*
Cc1oc(C(C)(C)C)cc1C(=O)NCc1ccc2c(c1)OCO2,-3.9,-3.8,-7.8,-2.8,11.5,9.3,.,.
CC(=O)O[C@@H]1C=C[C@@H](C#Cc2ccc(C(C)(C)C)cc2)O[C@@H]1COC(=O)NCc1ccccc1,25.5,.,.,.,.,24.1,.,.
Cc1ccc(NC(=O)O/N=C/c2c(C)nn(C(C)(C)C)c2C)cc1Cl,94.6*,46.0,88.4*,91.3*,91.9*,100.0*,92.9*,109.9*
S=C(Nc1cccnc1)NC1CCCCCCC1,-6.6,2.5,18.6,-0.3,11.9,-0.6,.,.
Cc1cc(C(=O)COC(=O)c2ccccc2O)c(C)n1Cc1cccs1,85.7*,80.7*,93.9*,89.8*,86.7*,96.6*,81.0*,104.4*
CC(C)c1ccc(NC2CCCN(C(=O)c3n[nH]c4c3CCC4)C2)cc1 (stereo not drawn),13.8,2.5,28.0,1.2,-10.7,38.0*,-5.2,24.3
CCOC(=O)c1c(C)nn(-c2ccc(NC(=O)c3cccs3)cc2)c1C,16.1,3.2,14.3,4.8,8.4,2.3,.,.
Cc1cccc(NC(=O)CNC(=O)[C@H](CCc2ccccc2)NC(=O)[C@H]2O[C@@H](n3cnc4c(N)ncnc43)[C@H](O)[C@@H]2O)c1C,3.5,.,.,.,.,16.6,.,.
NC1=C(Cl)C(=O)c2ccccc2C1=O,-48.6,16.5,28.2,-6.5,-7.7,-19.3,.,.
CCCCNC(=S)N(C)/N=C/c1ccc(F)cc1,8.7,-2.7,20.8,6.2,13.1,3.9,.,.
CN(c1ccc(C(=O)Nc2ccc(S(=O)(=O)N3CCCC3)cc2)cc1)S(C)(=O)=O,30.5,-2.1,28.6,5.3,25.2,46.7*,-3.5,11.0
CCOC(=O)c1ccc(NC(=O)c2ccc(C)c(S(=O)(=O)N3CCOCC3)c2)cc1,50.2,-12.4,79.9*,41.2,53.5,80.7*,6.0,81.5*
SMILES,SRC2 inh,Gli-Sufu block,NR5A2 inv ag,NCOA1 inh,SRC3 inh,NR2F2 inh,Gal4-VP16 ctr,NR2F2 inh conf
Cc1ccc(Cn2ncc3c(N4CCN(Cc5ccc(Cl)cc5)CC4)ncnc32)cc1,16.3,-3.2,25.7,21.5,19.6,38.6*,10.7,50.7*
CCN(Cc1ccccc1)C(=O)C1CCCN(c2ncccn2)C1 (stereo not drawn),2.8,.,.,.,.,1.9,.,.
COc1ccccc1CC(NC(C)=O)C(=O)NC1CCN(C(=O)NCc2ccccc2)CC1 (stereo not drawn),-4.8,-0.1,0.5,14.7,9.2,-13.8,.,.
CN=C1NC(=O)/C(=C\c2cc(C)n(-c3ccccc3F)c2C)S1,.,.,.,.,.,-18.4,.,.
N#Cc1c(F)cccc1NCc1cccnc1,-12.5,-10.2,-0.1,-24.3,-9.9,-10.6,.,.
C[C@@H]1CN([C@@H](C)CO)C(=O)CCCn2cc(nn2)CO[C@H]1CN(C)C(=O)Nc1ccccc1F,0.5,.,.,.,.,11.7,.,.
CCCCCCCCN1C(=O)[C@@H](CC(=O)N2CCOCC2)C[C@@]2(C(=O)OC)C1=C[C@H](C(C)(C)C)O[C@@H]2C,-22.1,.,.,.,.,5.1,.,.
O=C(c1ccc(Cn2ccc([N+](=O)[O-])n2)cc1)N1CCN(Cc2ccccc2)CC1,16.2,2.4,24.1,1.6,15.3,10.6,.,.
O=C(OCc1ccccc1)N1Cc2ccnnc2CC1c1ccccc1-c1ccc(C(F)(F)F)cc1 (stereo not drawn),-12.7,.,.,.,.,18.7,.,.
O=C(Nc1ccc(OC(=O)c2ccco2)cc1)c1ccco1,-21.5,-4.1,-40.5,1.3,-4.9,-6.1,.,.
OCCC1CN(Cc2cnc(-c3ccc(Cl)cc3)nc2)CCN1C1CCCCC1 (stereo not drawn),5.8,7.5,8.3,9.1,10.2,37.4*,-26.3,0.1
CC(=O)N(CCc1ccccc1)c1ccc2c(c1)C1CC2CCN1C(=O)OCc1ccccc1 (stereo not drawn),33.7,.,-14.0,4.7,0.0,37.9*,-5.5,7.4
CCOC(=O)C1=CCN(S(=O)(=O)c2cccc(Cl)c2)C1c1cccc(Br)c1 (stereo not drawn),13.9,.,.,.,.,3.7,.,.
COC(=O)C1=C(C)N(Cc2ccccc2C(F)(F)F)C(=NCC2CC2)NC1CCc1ccccc1 (stereo not drawn),-11.7,.,.,.,.,-18.4,.,.
O=C(Nc1nnc(-c2cccs2)o1)c1cccc(Oc2ccccc2)c1,-15.2,3.4,11.0,-1.5,-14.1,18.6,.,.
Cc1ccc(S(=O)(=O)N2CCOCC2)cc1C(=O)Nc1ccc(N2CCCCCC2)cc1,-10.3,43.1,-15.5,1.2,-22.0,39.9*,-33.2,14.3
CSc1ccc(CN2CCN(C(=O)c3ccc([N+](=O)[O-])cc3)CC2)cc1,14.7,-9.1,39.2,10.3,23.7,70.5*,-2.4,43.6*
CN(C)c1ccc(C=c2c3ccccc3n3c2cc(-c2ccccc2)[n+]3C)cc1,-29.4,86.1*,91.4*,64.8*,82.8*,82.1*,20.6*,94.2*
COc1cccc(CN(C)C(=O)c2cccc(S(=O)(=O)N3CCN(Cc4ccccc4)CC3)c2)c1OC,-1.4,36.6,8.9,-16.0,18.8,18.3,.,.
